Results on nine compounds are retold here after PubChem BioAssay (NCI).

Some test systems named below: SR leukemia; RPMI-8226 leukemia; OVCAR-8 ovarian; OVCAR-5 ovarian; OVCAR-4 ovarian; SK-OV-3 ovarian; IGROV1 ovarian; OVCAR-3 ovarian; HS 578T breast; NCI/ADR-RES ovarian; T-47D breast; BT-549 breast; MDA-MB-435 melanoma; SW-620 colon; MCF7 breast; HCT-116 colon; HCC-2998 colon; KM12 colon.
Common to all, as to assay: NCI-60 one-dose screen, 48 h (100 = growth as untreated, 0 = no growth, -100 = all killed)
What all share (settings): 10 µM unless noted

About 83,000 compounds went through this panel and 20% of them were active in at least one assay; those are over-represented in the sample as a whole.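 Growth was measured after 48 h exposure to one concentration of compound in 96-well plates. Values under 10 count as active.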 Values without a mark were called inactive. Active and inactive are the calls of the source.

Consider `COC(=O)[C@@H]1CC[C@]2(C)[C@H](CC[C@@H]3O[C@@]32C)[C@@]1(C)CC(=O)c1ccoc1`, for which the growth in the experiment on SR leukemia is 86.6%; in the experiment with RPMI-8226 leukemia, 91.2%; in the experiment on OVCAR-8 ovarian it was 102%; with OVCAR-5 ovarian, 109%; in the experiment with OVCAR-4 ovarian, 127%; in the experiment with SK-OV-3 ovarian, 103%. In addition, the growth in the experiment on IGROV1 ovarian is 105%; in the experiment with OVCAR-3 ovarian, 105%; in the experiment with HS 578T breast, 88.2%; in the experiment on NCI/ADR-RES ovarian it was 103%; in the experiment on T-47D breast it was 105%; in the experiment on BT-549 breast, 105%. The growth in the experiment on MDA-MB-435 melanoma is 104%; in the experiment on SW-620 colon, 88.3%; in the experiment with MCF7 breast it was 93%; in the experiment with HCT-116 colon, 98.4%; in the experiment on HCC-2998 colon, 93.1%; in the experiment with KM12 colon, 108%.

Consider `CC(=O)C1=C(O)C=C2Oc3c(C(=O)/C=C/c4ccccc4)c(O)c(C)c(O)c3[C@]2(C)C1=O`, for which the growth is 30.3% with SR leukemia; 34.9% with RPMI-8226 leukemia; 14% with OVCAR-8 ovarian; 78.7% in the experiment with OVCAR-5 ovarian; 55.4% in the experiment with OVCAR-4 ovarian; 40.9% in the experiment with SK-OV-3 ovarian. Besides, the growth in the experiment on IGROV1 ovarian is 37.1%; with OVCAR-3 ovarian it was 27.5%; in the experiment on HS 578T breast, 50%; with NCI/ADR-RES ovarian, 16.9%; with T-47D breast, 47.1%; in the experiment on BT-549 breast, 49.6%. Moreover, the growth in the experiment on MDA-MB-435 melanoma was 46.3%; in the experiment with SW-620 colon, 49.9%; in the experiment with MCF7 breast, 44.1%; with HCT-116 colon it was 30.9%; in the experiment on HCC-2998 colon, 32.6%; with KM12 colon, 33.6%.

With `COc1nc2c(cc1S(=O)(=O)c1ccccc1)CCc1c-2cnn1Cc1ccccc1`, the growth in the experiment on SR leukemia was 26.2%; in the experiment on RPMI-8226 leukemia, 32.8%; in the experiment on OVCAR-8 ovarian, 54%; in the experiment with OVCAR-5 ovarian it was 93.6%; with OVCAR-4 ovarian, 35.2%; in the experiment on SK-OV-3 ovarian, 58%. For the same compound, the growth with IGROV1 ovarian is 80.5%; in the experiment with OVCAR-3 ovarian it was 64.5%; in the experiment with HS 578T breast, 79.9%; with NCI/ADR-RES ovarian, 48.2%; in the experiment with T-47D breast, 16.3%; in the experiment with BT-549 breast it was 62.8%. Further, the growth was 58.9% with MDA-MB-435 melanoma; 74.1% in the experiment with SW-620 colon; 15.4% in the experiment on MCF7 breast; 32.5% in the experiment on HCT-116 colon; 60.5% in the experiment on HCC-2998 colon; 27.7% in the experiment with KM12 colon.

For the compound `NCc1cn2cc(Cl)sc2n1`, the growth in the experiment with SR leukemia is 102%; in the experiment on RPMI-8226 leukemia it was 106%; in the experiment with OVCAR-8 ovarian, 105%; in the experiment with OVCAR-5 ovarian, 98%; with OVCAR-4 ovarian, 100%; with SK-OV-3 ovarian, 103%. Moreover, the growth in the experiment on IGROV1 ovarian is 109%; in the experiment with OVCAR-3 ovarian, 114%; in the experiment with HS 578T breast it was 113%; with NCI/ADR-RES ovarian, 111%; in the experiment on T-47D breast, 111%; in the experiment with BT-549 breast, 111%. Besides, the growth was 113% in the experiment on MDA-MB-435 melanoma; 106% in the experiment on SW-620 colon; 95% in the experiment on MCF7 breast; 107% with HCT-116 colon; 102% in the experiment with HCC-2998 colon; 106% with KM12 colon.

As for `C=C1C(=O)O[C@H]2[C@H]1CC/C(Cn1cc(Cn3ccc4cc(Cl)ccc43)nn1)=C\CC[C@@]1(C)O[C@@H]21`, the growth is -27% (active) in the experiment with SR leukemia; -42.3% (active) in the experiment on RPMI-8226 leukemia; -38.8% (active) in the experiment with OVCAR-8 ovarian; 69.5% in the experiment on OVCAR-5 ovarian; 14.3% with OVCAR-4 ovarian; 85.9% in the experiment with SK-OV-3 ovarian. Also, the growth was 2.27% (active) in the experiment with IGROV1 ovarian; -91.2% (active) with OVCAR-3 ovarian; 52.1% in the experiment on HS 578T breast; 50.6% with NCI/ADR-RES ovarian; -47.6% (active) in the experiment with T-47D breast; 22.8% in the experiment with BT-549 breast. In addition, the growth in the experiment with MDA-MB-435 melanoma was 1.14% (active); in the experiment with SW-620 colon, -75.7% (active); with MCF7 breast, -77.5% (active); with HCT-116 colon it was -91.5% (active); in the experiment with HCC-2998 colon, 39.1%; in the experiment on KM12 colon, 52%.

As for `COc1ccc(C/C(C)=C(\c2ccc(OCCN3CCCCCC3)cc2)c2ccc(OC(=O)C3CCCCC3)cc2)cc1`, the growth was 3.43% (active) in the experiment on SR leukemia; 40.1% in the experiment with RPMI-8226 leukemia; 68.9% with OVCAR-8 ovarian; 81.9% in the experiment with OVCAR-5 ovarian; 71.7% in the experiment with OVCAR-4 ovarian; 77.8% with SK-OV-3 ovarian. Besides, the growth was 52.3% with IGROV1 ovarian; 63.5% with OVCAR-3 ovarian; 51.6% in the experiment with HS 578T breast; 73.5% in the experiment on NCI/ADR-RES ovarian; 38.1% in the experiment on T-47D breast; 83.7% in the experiment on BT-549 breast. The growth with MDA-MB-435 melanoma is 68.8%; with SW-620 colon, 64.8%; in the experiment on MCF7 breast it was 29.3%; in the experiment with HCT-116 colon, 38.5%; in the experiment on HCC-2998 colon, 56.9%; with KM12 colon, 63.1%.

Consider `CC1=NNC(=O)C1C` (configuration not stated), for which the growth with SR leukemia is 121%; in the experiment on RPMI-8226 leukemia it was 73.1%; with OVCAR-8 ovarian it was 83.3%; in the experiment with OVCAR-5 ovarian it was 122%; in the experiment on OVCAR-4 ovarian, 128%; in the experiment with SK-OV-3 ovarian it was 101%. Also, the growth in the experiment on IGROV1 ovarian is 106%; with OVCAR-3 ovarian it was 109%; in the experiment with HS 578T breast, 90.8%; in the experiment with NCI/ADR-RES ovarian, 105%; in the experiment on T-47D breast, 104%; with BT-549 breast it was 284%. The growth was 104% with MDA-MB-435 melanoma; 98% with SW-620 colon; 104% with MCF7 breast; 84.2% in the experiment with HCT-116 colon; 103% with HCC-2998 colon; 102% in the experiment with KM12 colon.

Regarding `OCCNCCNc1c2ccccc2nc2ccccc12`, the growth in the experiment on SR leukemia was 43.9%; with RPMI-8226 leukemia it was 90.8%; in the experiment on OVCAR-8 ovarian it was 46.3%; in the experiment with OVCAR-5 ovarian, 114%; with OVCAR-4 ovarian it was 63.9%; in the experiment with SK-OV-3 ovarian, 78%. For the same compound, the growth in the experiment on IGROV1 ovarian was 96.7%; in the experiment on OVCAR-3 ovarian it was 65.6%; in the experiment on HS 578T breast, 88.4%; with NCI/ADR-RES ovarian it was 89.1%; in the experiment on T-47D breast, 39.6%; in the experiment on BT-549 breast, 103%. Besides, the growth in the experiment with MDA-MB-435 melanoma was 89.4%; in the experiment with SW-620 colon it was 59.5%; with MCF7 breast, 23.4%; in the experiment with HCT-116 colon, 37.7%; in the experiment on HCC-2998 colon it was 52.6%; with KM12 colon it was 55.6%.

Take `CN1CCOCCOCCOc2ccccc2NC(=O)c2nc(cnc2N)-c2ccc(cc2)S1(=O)=O`: the growth was -16.3% (active) in the experiment on SR leukemia; 30.3% with RPMI-8226 leukemia; 64% in the experiment on OVCAR-8 ovarian; 148% in the experiment on OVCAR-5 ovarian; 46.1% in the experiment on OVCAR-4 ovarian; 41% in the experiment with SK-OV-3 ovarian. Also, the growth with IGROV1 ovarian was 50.8%; in the experiment with OVCAR-3 ovarian, 43.7%; in the experiment with HS 578T breast, 66.4%; with NCI/ADR-RES ovarian, 43.5%; in the experiment with T-47D breast, 80.1%; in the experiment with BT-549 breast it was 48.1%. The growth was 58.3% in the experiment on MDA-MB-435 melanoma; 48.7% in the experiment with SW-620 colon; 31.1% in the experiment on MCF7 breast; 29.1% with HCT-116 colon; 32.2% in the experiment with HCC-2998 colon; 33.3% in the experiment on KM12 colon.
